Compound activity (PubChem)
APOBEC3A inh: APOBEC3A ssDNA deaminase inhibitors, primary screen, selectivity assay for APOBEC3G inhibitor project, biochemical, FAM/TAMRA oligo cleavage fluorescence | inhibition, % at 20 µM | DNA dC->dU-editing enzyme APOBEC-3A (Homo sapiens), P31941 | recombinant A3A, FAM/TAMRA ssDNA deamination fluorescence | AID 493011, 2011 | 0.41% of 330,000 active;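 active means at least 40% inhibition at 20 µM here, with at most 30% in a related deaminase screen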;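 further: plate controls were A3A with DMSO for no effect and wells lacking A3A enzyme for full effect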
Target sequence (P31941 whole entry, looked up): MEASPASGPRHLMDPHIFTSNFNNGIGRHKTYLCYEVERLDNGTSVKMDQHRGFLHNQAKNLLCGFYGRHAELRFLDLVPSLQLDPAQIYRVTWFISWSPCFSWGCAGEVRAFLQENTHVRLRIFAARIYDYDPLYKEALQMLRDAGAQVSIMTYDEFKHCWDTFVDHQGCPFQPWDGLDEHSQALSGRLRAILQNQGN
AHR activator: AHR activators, primary screen, cell-based, luminescence, luciferase reporter, human; AID 2796, 2010; 2.5% of 320,000 active; AHR-responsive luciferase reporter cells; activation, % at 5 µM; Aryl hydrocarbon receptor (Homo sapiens), P35869; in the data active means activation above about 47%;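 further: 0% = vehicle wells and 100% = reference agonist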
A3G deaminase: APOBEC3G DNA deaminase inhibitors, primary screen, biochemical, fluorescence, single-stranded DNA substrate, uHTS. AID 493012, 2011. 0.28% of 330,000 active. recombinant A3G, ssDNA deamination FAM/TAMRA fluorescence. DNA dC->dU-editing enzyme APOBEC-3G (Homo sapiens), Q9HC16. inhibition, % at 20 µM;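 active means inhibition of at least 40% at 20 µM, with no more than 30% in the related APOBEC3A deaminase screen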;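 further: plate controls were DMSO wells with A3G for no effect and wells lacking A3G enzyme for full effect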
Target sequence (Q9HC16 whole entry, looked up): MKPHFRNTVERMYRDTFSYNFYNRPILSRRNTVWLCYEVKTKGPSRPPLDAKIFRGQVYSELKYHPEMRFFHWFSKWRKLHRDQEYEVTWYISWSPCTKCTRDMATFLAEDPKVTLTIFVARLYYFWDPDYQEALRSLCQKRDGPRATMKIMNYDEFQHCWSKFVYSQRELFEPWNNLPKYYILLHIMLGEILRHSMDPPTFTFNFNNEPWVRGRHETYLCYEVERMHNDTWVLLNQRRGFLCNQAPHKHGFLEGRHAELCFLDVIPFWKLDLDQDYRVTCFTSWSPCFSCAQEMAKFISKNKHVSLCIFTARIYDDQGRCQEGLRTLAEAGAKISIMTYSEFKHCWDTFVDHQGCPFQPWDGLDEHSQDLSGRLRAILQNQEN
NTR1 ag: agonists of human NTR1, primary screen, imaging, U2OS cells, beta-arrestin-GFP, high content. activation, % at 20 µM. NTR1-U2OS beta-arrestin-GFP spot imaging, agonist mode. 0.17% of 330,000 active;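 active means activation at or above 40% of the spot to cytoplasm intensity ratio, with at least 20 cells analyzed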;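 further: 0% = DMSO without peptide and 100% = 100 nM NTR1 peptide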
Active calls of the source: *; nt = not tested or not shown. Hits are enriched below; roughly 3.2% of the tested compounds scored in any of these assays.

SMILES	APOBEC3A inh	AHR activator	A3G deaminase	NTR1 ag
CCOc1ccc(N=C(C)C2=C(O)c3ccccc3C2=O)cc1	-0.6	2.6	-5.6	1.2
COc1ccccc1NC(=O)c1cc2cc(Br)ccc2cc1O	nt	54.8*	nt	nt
Cc1ccc2nc(SC(C)C(=O)NC3CCCC3)[nH]c2c1 (configuration not stated)	-6.3	48.7*	-8.7	-1.0
CCn1c(C)nc2cc(S(=O)(=O)C(F)F)ccc21	5.8	-4.0	15.9	0.7
COc1ccccc1NC(=O)c1cccc2c(Br)cccc12	1.2	53.1*	-5.4	0.4
CCSc1nc2sc3c(c2c(=O)[nH]1)CCc1ccccc1-3	0.5	56.6*	-1.2	9.1
Cc1ccc(-c2nc3ccccc3c(=O)n2CCCn2ccnc2)cc1	3.5	5.2	1.1	5.6
c1cncc(-c2nc(NCCCn3ccnc3)c3ccccc3n2)c1	1.0	74.8*	-6.5	-0.5
CCOc1ccc(NC(=S)NC(=O)c2c(Cl)c(C)nn2C)c([N+](=O)[O-])c1	0.2	0.6	-2.8	-0.9
O=C(NCc1ccco1)c1cc2nc(-c3ccc4c(c3)OCO4)cc(C(F)(F)F)n2n1	1.1	63.1*	1.5	4.7
COc1ccccc1NC(=O)NC(N)=O	-0.5	2.5	-8.8	1.9
CCCCC#Cc1ccccc1CC(=O)Nc1ccccc1	5.6	9.8	-6.4	-2.1
Cc1ccc(OC(=O)c2ccc3c(=O)n4c(nc3c2)CCC4)cc1	2.3	nt	-4.4	2.3
CC(=O)N1CCn2c3ccc(C)cc3c3cccc1c32	-6.6	71.4*	-7.0	-1.2
COc1ccc(NC(=S)c2ccc(N(C)C)cc2)cc1	-1.5	-4.1	-5.1	2.2
Cc1oc(-c2cc(F)ccc2F)nc1CN1CCN(c2cnccn2)CC1	5.3	53.8*	-9.6	0.6
Cc1cc(C)c2c(-n3cccc3)c(NC(=O)OC(C)C)sc2n1	-6.3	65.8*	1.0	4.7
COC(=O)c1c(-c2ccc(OC)cc2)sc2ccc(OC)cc12	1.4	24.5	-4.6	11.2
Cc1ccc(C(CNS(=O)(=O)c2cc(F)ccc2F)N2CCN(C)CC2)cc1 (configuration not stated)	-3.5	nt	-5.3	0.0
COc1ccc(N2C(=O)[C@@H]3[C@H](C2=O)[C@H]2c4ccccc4C=CN2[C@@H]3C(C)=O)cc1	nt	50.7*	nt	nt
O=C(c1ccccc1)N1CCN(c2ncnc3c2cnn3-c2ccccc2)CC1	0.1	61.4*	-1.6	0.4
CCN1CCN(C(=O)c2sc3ncnc(N4CCc5ccccc5C4)c3c2C)CC1	-2.7	48.9*	-5.3	-0.4
Cc1nc(NCCCn2ccnc2)c2ccccc2n1	-3.8	57.2*	-6.7	-0.2
COC(=O)c1ccc(/C=N/Nc2nc3ccccc3[nH]2)cc1	1.9	48.1*	-1.7	-0.2
CC(Sc1nc(N)cc(=O)[nH]1)C(=O)N1CCOCC1 (configuration not stated)	-7.2	nt	-10.4	-0.1
SMILES	APOBEC3A inh	AHR activator	A3G deaminase	NTR1 ag
CCc1noc(C)c1C(=O)Nc1nc2c(F)cc(F)cc2s1	0.4	61.0*	-8.5	1.4
Cc1nc2ccccc2n1-c1ccccc1	1.9	1.6	-0.3	1.2
COc1ccc(-c2csc(NC(=O)CSc3nc(SC)ns3)n2)cc1	-0.9	58.3*	-4.5	7.1
O=C(Nc1ccc2c(c1)OCO2)[C@@H]1[C@@H]2C(=O)N(C3CCCCC3)C(=O)[C@@H]2C2c3ccccc3C=CN21 (some centres not stated)	1.1	53.5*	-0.9	1.0
Cc1ccc2nc(SC(C)C(=O)Nc3cccc([N+](=O)[O-])c3)[nH]c2c1 (configuration not stated)	2.2	66.4*	-8.6	9.0
Cc1cc(C)c(C)c(N=Nc2nc3ccccc3n2C)c1C	6.5	42.5	-1.6	7.9
CC(Oc1ccccc1)C(=O)N=Nc1c(O)[nH]c2ccc([N+](=O)[O-])cc12 (configuration not stated)	0.4	63.4*	5.6	9.1
CCOc1ncccc1C(=O)Nc1ncc(C)s1	-2.0	4.0	-8.8	0.3
COc1ccc2c(c1)c1nnc(SCC(=O)NC3CC3)nc1n2C	0.9	72.0*	0.1	-0.9
Cc1nnc(SCC(=O)NNC(=O)c2ccc(Br)cc2)n1C	-3.8	3.3	-7.4	-0.9
O=c1oc2cc(OCc3ccc(F)cc3F)ccc2cc1-c1ccc2ccccc2n1	1.2	97.4*	-0.6	0.6
CC(=O)N1C(=O)C(=C2C=C(C)OC(C)=C2)c2ccccc21	-2.3	55.0*	-7.1	0.2
CCC(CC)C(=O)OCC(=O)Nc1cccc([N+](=O)[O-])c1	8.1	0.4	-4.5	0.4
COc1cccc(NC(=O)c2oc3ccccc3c2NC(=O)c2ccc3c(c2)OCO3)c1	3.1	-6.4	0.1	2.6
NNC(=O)c1cc(S(=O)(=O)N2CCOCC2)c[nH]1	-0.7	11.0	-3.3	1.8
CCOCCCN1CC(=O)N2[C@@H](Cc3c([nH]c4ccccc34)C2(C)C)C1=O	-1.9	3.5	-6.9	-1.5
CC(C)N(Cc1nc(-c2ccc3c(c2)OCO3)no1)Cc1nccn1C	-3.4	60.7*	-2.2	1.6
Cc1cccc(NC(=O)CNC(=O)CSc2nnc(C(F)(F)F)n2C)c1C	-3.4	0.1	-8.6	1.4
O=C(Nc1ccc(N2CCOCC2)cc1)c1ccncc1	3.4	8.0	-2.2	-0.6
CCCOc1ccc2c(c1)C(=NN=C(N)N)c1cc(OCCC)ccc1-2	-2.0	20.3	-6.8	79.8*
CCC1=[N+](CC(=O)c2ccc(Br)cc2)CCn2c(C)ccc21	-7.4	73.1*	-12.5	-1.8
CCCCCNc1nc(N2CCCC2)c2c(c1C#N)CCN(C)C2	-3.5	59.5*	-4.7	6.1
Cc1cccc(C)c1Nc1nnc(SCc2nc3ccccc3c(=O)[nH]2)s1	-2.2	68.8*	-5.9	-0.3
CCOc1ncccc1C(=O)Nc1nc(C(C)(C)C)cs1	2.6	59.2*	-2.5	5.0
O=C(C1=C[C@H](c2coc3ccccc3c2=O)C[C@H](OCCCCO)O1)N1CCOCC1	0.6	0.8	-1.8	1.0
Clc1cccc(Cl)c1COc1ccccc1CNn1cnnc1	-7.1	58.9*	-8.8	0.6
CC(C)=CCC/C(C)=C/CNC(=O)CC1C[C@H](C(=O)N(C(C)C)C(C)C)[C@@]2(C)c3[nH]c4ccccc4c3CCN2C1=O (some centres not stated)	0.2	0.8	5.9	12.4
COc1ccc(C)cc1NC(=O)c1sc2ncn(CC(=O)N3CCCCC3)c(=O)c2c1C	-3.4	0.2	-5.1	2.5
